# Compound activity as filed in PubChem.
# The list is not random: actives were taken first. Their share in the collection is about 19%.
# RORg inh: ROR gamma (mouse) transcription inhibition; Drosophila S2 Gal4-RORgamma UAS-luciferase reporter, 20 h; Potency, µM (highest dose often 53.6 µM), hits mostly inhibitors; hit rate 5.4% among 310,000; AID 2551; note: nearly all actives have a fitted effect of over 60% in size
# Target sequence (P51450 whole entry, looked up, the tested form may be a part): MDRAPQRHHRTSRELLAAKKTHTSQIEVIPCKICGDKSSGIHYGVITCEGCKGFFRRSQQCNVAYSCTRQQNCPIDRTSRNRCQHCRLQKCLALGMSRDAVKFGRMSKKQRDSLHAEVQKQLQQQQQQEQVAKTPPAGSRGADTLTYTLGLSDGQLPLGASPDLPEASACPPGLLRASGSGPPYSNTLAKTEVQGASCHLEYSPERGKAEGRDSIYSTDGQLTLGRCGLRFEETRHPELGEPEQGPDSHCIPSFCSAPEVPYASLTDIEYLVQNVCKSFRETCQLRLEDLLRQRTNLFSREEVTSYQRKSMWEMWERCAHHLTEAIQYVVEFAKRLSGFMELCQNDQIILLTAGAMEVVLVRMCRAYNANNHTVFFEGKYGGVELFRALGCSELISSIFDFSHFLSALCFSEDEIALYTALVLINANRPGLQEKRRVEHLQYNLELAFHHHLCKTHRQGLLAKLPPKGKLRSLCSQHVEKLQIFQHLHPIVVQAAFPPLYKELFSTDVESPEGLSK
#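 Luciferase reporter read in Schneider cells carrying Gal4-RORγ (mouse) and UAS-Photinus luciferase; cells given compound 1 h before 700 uM copper sulfate induction, then incubated 20 h at ambient temperature.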
# TDP1 block: inhibitors of human tyrosyl-DNA phosphodiesterase TDP1; Potency, µM (series often up to 130 µM), actives largely listed as inhibitors; recombinant TDP1, AlphaScreen DNA substrate cleavage; AID 485290; hit rate 0.28% among 350,000; Q9NUW8; note: nearly all actives have a fitted effect of over 40% in size
#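 Tdp1 1 nM final; 15 min RT w/ cpd; substrate 15 nM, 5 min; beads 10 ug/ml, 10 min; AlphaScreen read. Neg ctrl: no enzyme.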
# Gal4-VP16 FLuc: counter-screen for ROR gamma inhibitors: Gal4-VP16 reporter | Drosophila S2 Gal4-VP16 UAS-luciferase, luminescence, 20 h | Potency, µM (series often up to 53.6 µM), actives largely listed as inhibitors | hit rate 3.5% among 310,000 | AID 2546;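 note: Gal4-VP16 expression switched on by copper sulfate through the metallothionein promoter; nearly all actives have a fitted effect of over 50% in size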
# DT40 TDP1 CPT: growth inhibition of DT40 Tdp1-/-;hTDP1 cells with camptothecin (screen for TDP1 inhibitors). chicken DT40 Tdp1-/-;hTDP1 cells + 20 nM CPT, ATP luminescence, 48 h. Potency, µM (doses to about 46.2 µM), usual class: inhibitors. hit rate 12% among 420,000. AID 686979; note: nearly all actives have a fitted effect of over 55% in size
#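 Chicken DT40 Tdp1-/- cells stably complemented with human TDP1 were seeded at 400 cells/well in medium containing 20 nM camptothecin, exposed to pin-transferred compounds, and grown at 37 °C for at least 48 hr. Viability was read as ATP luminescence.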
# DT40 TDP1 no CPT: qHTS for Inhibitors of human tyrosyl-DNA phosphodiesterase 1 (TDP1): qHTS in cells in absence of CPT. AID 686978, 2013. Potency, µM (series often up to 46.2 µM), most hits filed as inhibitors. DT40 Tdp1-/- hTDP1 cells, no CPT, ATP luminescence, 48 h. hit rate 15% among 420,000; note: nearly all actives have a fitted effect of over 55% in size
#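 Stably hTDP1-transfected Tdp1-null chicken DT40 cells were treated with library compounds minus camptothecin and grown for at least 48 hr at 37 °C, after which cellular ATP was quantified by luminescence.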
# Hits are given with their value; . = inactive; ? = inconclusive; / = not tested or not shown; ! = not confirmed by another sample; [ ] = another dose, or the depositor's remark. Calls come from the whole dose curve; as a rule, active = well fitted curve in the direction sought with a large enough effect; inconclusive = small, poorly fitted or top-dose-only effect, or another doubt; inactive = no such curve, though single readings can be large; an effect the other way counts as inactive or inconclusive.
SMILES,RORg inh,TDP1 block,Gal4-VP16 FLuc,DT40 TDP1 CPT,DT40 TDP1 no CPT
CC1(C)OC(=O)N(c2ccccc2)C12C=Cc1c(ccc3ccccc13)O2 (stereo unspecified),?,.,?,?,?
O=C(CN1CCCCC1)Nc1cccc(Cl)c1,.,.,.,.,.
c1ccc(CNc2nc(-c3cccs3)nc3ccccc23)cc1,.,.,?,?,?
CC(C)OC(=O)C(C(=O)C(F)(F)F)c1cc(NS(=O)(=O)c2ccc3c4c(cccc24)C(=O)N3)ccc1O (stereo unspecified),/,/,/,11.6µM,?
CCOC(=O)C1(C)CCCN(C(=O)c2c(-c3ccccc3)noc2C)C1 (stereo unspecified),/,/,/,13µM,?
COc1ccc(S(=O)(=O)Nc2cc(OC)c(NC(=O)c3ccco3)cc2OC)cc1,.,.,.,.,.
CC(C)(C)OC(=O)CNC(=O)c1nc[nH]c1C(=O)N1CCc2ccccc2C1,11.2µM,/,?,.,.
CS/C(=N\S(=O)(=O)c1cccs1)Nc1cccc(Cl)c1C,.,.,.,14.6µM,?
CN(CC(=O)Nc1c(Cl)cccc1Cl)C(=O)CCCN1C(=O)c2ccccc2C1=O,.,.,.,.,.
CC(=O)NC(c1cccc(F)c1)c1nc(-c2cnn(C)c2)cs1 (stereo unspecified),/,/,/,?,23µM
O=C(Cn1cc(SCc2c(F)cccc2Cl)c2ccccc21)N1CCCCCC1,/,.,/,23µM,?
O=C(Nc1ccc(Cc2ccncc2)cc1)c1cccc([N+](=O)[O-])c1,.,.,?,?,?
C[C@@H](CN=[N+]=[N-])CN1CC[C@H](C(C)(C)C)CCC1=O,.,/,.,11µM!,13µM!
CN(C)S(=O)(=O)N1CCN(CC(=O)Nc2ccc(Br)cc2)CC1,.[1.91 µM],/,.,.,.
CCSc1ncc(Cl)c(C(=O)Nc2ccc(S(=O)(=O)N3CCCCC3CC)cc2)n1 (stereo unspecified),/,.,/,10µM,6.5µM
COc1cccc(/C=C/c2nc(C#N)c(N3CCCCC3)o2)c1,/,.,/,21µM,23µM
O=C(CCCSc1nc2ccccc2s1)Nc1nccs1,.,.,.,.,.
COc1cc(OC)cc(C(=O)NCC(=O)OCC(=O)/C=C2/N(C)c3ccccc3C2(C)C)c1,.,.,18µM,?,16µM
CCNc1nc(NCC)nc(OCCOC(C)=O)n1,.,.,.,.,.
CCOc1ccc(C(=O)Nc2ccc(-c3nc4cc(C(C)C)ccc4o3)cc2)cc1Cl,/,.[12.3 µM],/,?,?
CCOc1cc(NC(=S)NCC2CCCO2)c(OCC)cc1NC(=O)c1ccccc1F (stereo unspecified),3.2µM,.,7.9µM,?,23µM
CCOC(=O)c1cc2occc2n1CC(=O)Nc1ccc(OC)cc1OC,.,.,.,23µM,?
Cc1cc(Cl)c(S(=O)(=O)N2CCN(c3ccccn3)CC2)cc1OCC(=O)NC1CCCCC1,.,.,.,?,21µM
CCOCCCNC(=O)/C(C#N)=C/c1ccc(C(=O)OC)cc1,.,.,.,?,.
CC1CCCCN1S(=O)(=O)c1ccc(C(=O)N(CCCN(C)C)c2nc3cc4c(cc3s2)OCO4)cc1 (stereo unspecified),.,.,.,.,.
SMILES,RORg inh,TDP1 block,Gal4-VP16 FLuc,DT40 TDP1 CPT,DT40 TDP1 no CPT
N#Cc1c(-c2ccccc2)cc(-c2cccs2)nc1SCC(=O)O,.,/,.,.,.
CCOC(=O)c1ccc(Nc2c(-c3ccc(O)c(OC)c3)nc3nc[nH]n23)cc1,/,.,/,11.6µM,16.4µM
CCOc1ccc(CN(C)C(=O)CCl)cc1,.,.,.,2.9µM,2.9µM
Cc1cccc(N2CCN(C(=O)CCNC(=O)Cn3ccc4ccccc4c3=O)CC2)c1C,.,.,.,?,15µM
CCN(c1ccccc1)S(=O)(=O)c1ccc(C(=O)N(C)CCc2ccc(OC)c(OC)c2)cc1,.,.,.,?,21µM
COc1cccc(CN2C(=O)N(c3ccc(C)cc3)C(=O)C2CC(=O)Nc2cc(OC)cc(OC)c2)c1 (stereo unspecified),/,.,/,13µM,7.3µM
COC(=O)C(=O)/C=C(\O)c1ccc(C)cc1,.,.,.,.,.
CCCCN1C=C(C(=O)OCC)C(=O)CC1,/,/,/,.,.
COc1ccc(-c2csc(NC(=O)c3ccc(OCC(=O)N4CCOCC4)c(OC)c3)n2)cc1,?,.,.,7.3µM,10µM
O=C(Oc1ccc(-n2cnnn2)cc1)c1ccccc1,.,.,.,.,?
COc1cccc(C(=O)CC(C(=O)O)c2ccc(Cl)cc2)c1 (stereo unspecified),.,/,.,.,.
COc1ccc(/C=N/n2c(=O)[nH]c3c([nH]c4ccc(Br)cc43)c2=O)cc1CN1CCOCC1,.,.,.,?,?
CCc1nnc(NC(=O)Cc2ccc(OC)c(OC)c2)s1,.,.,.,.,.
N#Cc1cc2c(nc1SCc1nc3ccccc3[nH]1)CCC2,10µM,.,11.2µM,/,/
Cn1nc(-c2ccccc2)c(C(O)c2ccccc2C(F)(F)F)c1Cl (stereo unspecified),?,.,.,.,.
Cc1c(C(=O)Nc2ccc(F)cc2)oc2ccc(S(=O)(=O)N3CC(C)CC(C)C3)cc12 (stereo unspecified),.,.,.,18µM,15µM
COc1ccccc1N1CCN(C(=O)C2CCC(Cn3c(=S)[nH]c4ccccc4c3=O)CC2)CC1 (stereo unspecified),2.51µM,.,5.01µM,23.1µM,?
FC(F)(F)c1ccccc1C1C2=C(Nc3ncnn31)c1ccccc1CCC2 (stereo unspecified),.,.,4.5µM,/,/
COc1ccc(CCNC(=O)c2ccc3c(c2)nc2n3CCCCC2)cc1OC,/,.,/,.,?
COc1ccc(/C=C/C(=O)NC2=NCCS2)cc1OC,.,.,.,.,?
O=C(C(F)C(F)(F)F)N1CCN(c2ccccc2)CC1 (stereo unspecified),.,.,.,.,.
Cn1c(=O)c2c(nc(CN3CCN(c4ccccc4)CC3)n2CCCc2ccccc2)n(C)c1=O,/,/,/,21µM,15µM
COc1ccc(-c2cc(C3CCN(c4ccc(C(C)=O)cc4[N+](=O)[O-])CC3)[nH]n2)cc1,?,.,?,5.8µM,5.2µM
Cc1ccc(C2=CC(c3ccc(C)cc3)n3ncnc3N2)cc1 (stereo unspecified),/,/,/,.,?
Cc1cc(N/N=C/c2ccc3c(c2)OCO3)nc2ccccc12,13µM,.,.,?,26µM
COc1cccc(-n2c(SCC(=O)Nc3cc(C)ccc3C)nc3c(oc4ccccc43)c2=O)c1,/,.,/,?,13µM
CCOC(=O)[C@]12CCCC=C1N(Cc1ccco1)C(=O)[C@H](CC(=O)NCCCCc1ccccc1)C2,/,/,/,23µM,?
O=C(O)C1(O)C[C@@H](O)C(O)[C@H](O)C1 (stereo partly specified),/,/,/,.,?
